# A selection: hits, their analogues and other compounds. The true share with any hit is near 1.9%.
# aDG glyco up: alpha-DG glycosylation activation; activation, % at 10 µM; 360,000 tested, 0.22% active; Pro5-aDG cells, alpha-DG glycosylation AlphaScreen (IIH6); 0% Pro5, 100% B10-LARGE cell signal; AID 624168;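 active means activation of at least 8% versus controls, or a plate z-score of at least 8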;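 further: Pro5 are CHO cells carrying HIG-tagged alpha-DG that lacks glycosylation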
# PG9 binder: PG9 antibody binding by small molecule; TR-FRET gp120-PG9 antibody binding; inhibition, % at 6.7 µM; 360,000 tested, 0.43% active; in the data active means inhibition above about 8.5%
# EBNA-1 inhibitor: blocks EBNA-1 binding to DNA | EBNA-1 DNA binding, fluorescence polarization | 300,000 tested, 0.34% active | inhibition, % at 14.8 µM | AID 1950; in the data active means inhibition above about 28%
# Rev-erbA mod: Rev-erb alpha (human) modulation | P20393 | AID 1259318 | Rev-erbα–FITC-DNA binding, fluorescence polarization, 90 min | activity, % at 10 µM | 370,000 tested, 0.79% active;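 active means activity above about 14%, limit read from the data; passing the limit was not always enough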
# ZTA DNA inh: ZTA (EBV) inhibition in EBNA-1 counter-screen; AID 2234; ZTA-DNA binding, fluorescence polarization; 320,000 tested, 0.15% active; P03206; inhibition, % at 11 µM; in the data active means inhibition above about 33%
# Target sequence (P03206 whole entry, looked up): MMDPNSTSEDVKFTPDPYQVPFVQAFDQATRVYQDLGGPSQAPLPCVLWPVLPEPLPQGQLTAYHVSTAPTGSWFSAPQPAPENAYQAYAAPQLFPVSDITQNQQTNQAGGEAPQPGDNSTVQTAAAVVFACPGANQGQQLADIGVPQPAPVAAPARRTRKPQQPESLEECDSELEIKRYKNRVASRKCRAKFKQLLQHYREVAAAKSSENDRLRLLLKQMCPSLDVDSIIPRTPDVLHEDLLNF
# NCF1 inh: blocks human p47phox regulatory protein of NADPH oxidases; P14598; p47phox/p22phox peptide binding, fluorescence polarization, 2 h; inhibition, % at 24.7 µM; 220,000 tested, 0.53% active; AID 1274;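 active means inhibition above about 30%, limit read from the data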
# Target sequence (P14598 whole entry, looked up): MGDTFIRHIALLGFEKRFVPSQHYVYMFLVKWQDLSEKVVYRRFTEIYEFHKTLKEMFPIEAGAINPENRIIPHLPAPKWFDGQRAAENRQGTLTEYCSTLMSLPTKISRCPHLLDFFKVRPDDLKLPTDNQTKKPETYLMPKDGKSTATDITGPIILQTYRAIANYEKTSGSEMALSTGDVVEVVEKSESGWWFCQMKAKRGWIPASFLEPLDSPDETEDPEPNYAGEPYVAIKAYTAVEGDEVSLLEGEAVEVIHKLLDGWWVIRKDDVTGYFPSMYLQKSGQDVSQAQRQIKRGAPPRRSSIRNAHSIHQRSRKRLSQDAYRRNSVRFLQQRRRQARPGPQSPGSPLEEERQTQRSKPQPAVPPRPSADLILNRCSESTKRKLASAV
# PG9 bind confirm: PG9 antibody binding, confirmed; 1,500 tested, 90% active; shares compounds with PG9 binder; TR-FRET PG9 antibody binding, biochemical; inhibition, % at 6.7 µM; AID 651571; in the data active means inhibition above about 9%
# PGV04 counter: binds control antibody PGV04 in PG9 binder counter-screen. shares compounds with PG9 binder. AID 651604. TR-FRET PGV04 antibody-gp120 binding, biochemical. 1,500 tested, 95% active. inhibition, % at 6.7 µM; in the data active means inhibition above about 9.5%
# PG9 binder DR: small molecules binding HIV-1 gp120 antibody PG9. shares compounds with PG9 binder. TR-FRET PG9 antibody-gp120 binding inhibition. IC50, µM. 95 tested, under 10 active; in the data active means IC50 below about 10 µM
# PGV04 binding DR: counter-screen for PG9 binders: binding to control antibody PGV04. shares compounds with PG9 binder. TR-FRET binding to control antibody PGV04. IC50, µM. 95 tested, 20% active. AID 651937
# PG126 DR counter: counter-screen for PG9 binders: binding to control antibody PG126; shares compounds with PG9 binder; TR-FRET binding to antibody PG126, counterscreen; IC50, µM; 95 tested, 20% active; AID 651939
# Hits are given with their value; 0 = inactive; - = no result shown. Unless noted, no stated cut-off is given here; in the data, active means IC50 below about 9 µM; inactive means the rest.
SMILES,aDG glyco up,PG9 binder,EBNA-1 inhibitor,Rev-erbA mod,ZTA DNA inh,NCF1 inh,PG9 bind confirm,PGV04 counter,others
COc1ccc2cc(CN(CC3COCCO3)S(=O)(=O)c3ccc(Cl)cc3)c(=O)[nH]c2c1 (stereo not given),0,24.1,0,0,0,0,26.2,31.2,
CC(=O)c1ccc(N2CCN(C(=S)Nc3cc(C)ccc3C)CC2)cc1,0,12.4,0,0,0,0,8.8,14.6,
CCOC(=O)Cn1c(=S)[nH]c2c(oc3ccc(Cl)cc32)c1=O,0,16,0,0,0,0,0,9.4,
O=c1[nH]cnc2cc(-c3ccccc3)sc12,0,0,0,0,0,0,-,-,
CC(C)Cn1c(N)c(C(=O)CSc2nc3ncc(Cl)cc3[nH]2)c(=O)n(C)c1=O,0,0,0,0,0,-,-,-,
CC(=O)c1ccc(N2CCN(S(=O)(=O)c3cccc(S(=O)(=O)N4CCOCC4)c3)CC2)cc1,0,16,0,0,0,0,18,27,
C[C@H](CO)N1C[C@H](C)[C@@H](CN(C)Cc2ccccc2)Oc2c(NS(=O)(=O)c3ccc(F)cc3)cccc2C1=O,0,11,-,0,-,-,31,47,
Cc1ccc(-c2cc(C(=O)NCc3cnn(C)c3)c3cc(Br)ccc3n2)cc1,0,10.8,0,0,0,0,0,58.1,
O=c1oc2cc(O)ccc2c2ccccc12,0,22.3,0,0,0,0,28.6,37.5,
Cc1onc(-c2ccccc2)c1C(=O)Nc1cccc2nsnc12,0,66,0,0,0,0,72,81,
Cn1cc(CNC(=O)c2cc(-c3ccccc3)nc3ccc(Br)cc23)cn1,0,11.0,0,0,0,0,13.5,20.2,
COc1ccccc1N(C)S(=O)(=O)c1ccc(Cl)c(C(=O)NNC(=O)c2ccccc2O)c1,0,0,0,0,0,-,-,-,
CC(C)c1ccc(OCC(=O)NC(=S)Nc2ccc3c4c(cccc24)CC3)cc1,0,11.1,0,0,0,0,10.6,11.6,
CCn1c(=S)[nH]c2scc(-c3cccs3)c2c1=O,0,10.9,-,0,-,0,0,11.1,
COc1ccc(CNC2CCC23CCC(c2ccccc2)CC3)cc1OC (stereo not given),-,-,-,0,-,-,-,-,
CN1/C(=C/C=C(C#N)C#N)C=Cc2ccccc21,0,0,0,0,0,0,-,-,
Cc1onc(-c2ccccc2Cl)c1C(=O)Nc1nnc(-c2ccc(Br)cc2)s1,0,27,0,0,0,0,31,49,
COC(=O)c1cc(Br)c(=O)n(-c2cc(C)on2)c1,0,9.8,0,0,0,0,21,26,
COc1ccc2cc(CN(CC3COCCO3)S(=O)(=O)c3c(C)cc(C)cc3C)c(=O)[nH]c2c1 (stereo not given),-,-,-,-,-,0,-,-,
COc1ccc(-n2c(SCC(=O)NCC3CCCO3)nc3n[nH]c(C)c3c2=N)cc1 (stereo not given),0,0,0,0,0,0,-,-,
COC(=O)c1cc(-c2ccc(Br)cc2)c2c(=O)[nH]c(=O)n(C)c2n1,0,20,0,0,0,-,29,16,PG9 binder DR=0;PGV04 binding DR=0;PG126 DR counter=0
CCn1c2ccccc2c2cc(CN3CCN(S(=O)(=O)Cc4ccccc4)CC3)ccc21,0,14.5,0,0,0,0,16.2,26.2,
Cc1nn(C)cc1CN(C)C(=O)c1cc(-c2ccccc2)nc2ccc(Br)cc12,0,12.5,0,0,0,0,20.5,26.2,
Cc1[nH]c2ccccc2c1CC#N,0,0,0,0,0,0,-,-,
N#CC(C(=O)NCCc1ccccc1)c1nc2ccccc2nc1N1CCOCC1 (stereo not given),0,0,0,0,0,0,-,-,
SMILES,aDG glyco up,PG9 binder,EBNA-1 inhibitor,Rev-erbA mod,ZTA DNA inh,NCF1 inh,PG9 bind confirm,PGV04 counter,others
CCc1ccc(-c2nc3ccc(Br)cc3c(C(=O)O)c2C)s1,0,27,-,0,-,-,33,59,
CSc1cc(-c2ccc(Cl)cc2)c(C(=O)NC(C)C)s1,0,17.7,0,0,0,0,0,13.4,
COc1cccc(C(=O)N=c2sc3cc(S(C)(=O)=O)ccc3n2C)c1,0,39,0,0,0,0,46,60,
COCCCn1c(=O)/c(=C\c2ccc(OC(F)F)c(OC)c2)s/c1=C(/C#N)C(N)=O,0,14,0,0,0,0,36,39,
FC(F)(F)c1ccc2nc(CNc3nc(N4CCOCC4)nc4c3ncn4-c3ccsc3)[nH]c2c1,-,-,-,0,-,-,-,-,
O=C(Nc1ccc(F)cc1)C1CCCN(S(=O)(=O)c2ccc3[nH]c(=O)ccc3c2)C1 (stereo not given),0,11.4,0,0,0,-,18.5,28.8,
COc1ccc(N2CCCN(CC(=O)Nc3ccc(Cl)c(Cl)c3)CC2)cc1,-,-,-,0,-,-,-,-,
COc1cc(/C=C/C(=O)OCC(=O)Nc2ccccc2Cl)cc(OC)c1OC,0,22.8,0,0,0,0,26.5,41.4,
CC(=O)Nc1ccc(C(=O)Nc2nnc(CCc3ccccc3)s2)cc1,0,24.7,0,0,0,-,15.2,24.1,
N#CCC(=N)N1CCN(c2ccccc2)CC1,0,0,0,0,0,0,-,-,
O=C(Nc1ccccc1)c1ccc(COc2ccccc2)cc1,0,13.0,0,0,0,0,11.9,16.1,
Cc1cc(=O)oc2cc(NC(=O)C3COc4ccccc4O3)ccc12 (stereo not given),0,16,0,0,0,0,39,33,PG9 binder DR=0;PGV04 binding DR=0;PG126 DR counter=0
COc1cc(OC)cc(-c2c(Sc3ccccc3)c3cc(-c4ccc(OC)c(OC)c4)ccc3n2C)c1,0,19,-,0,-,-,34,19,PG9 binder DR=0;PGV04 binding DR=0;PG126 DR counter=0
Cc1ccc(-c2nc3cccnc3s2)cc1NS(C)(=O)=O,0,9.2,0,0,0,0,29.3,34.2,
CCOC(=O)c1sc2nccc(N(C)C)c2c1N=CNOCc1c(F)cccc1Cl,0,10,0,0,0,0,18,25,
CCOc1ccc(-n2c(SCC(=O)Nc3ccccc3-c3ccccc3)nnc2-c2cccs2)cc1,-,-,-,0,-,-,-,-,
CCCCNC(=O)C(NC(=O)c1cccc(C(F)(F)F)c1)C(=O)c1ccccc1 (stereo not given),0,27,-,0,-,-,41,55,
O=C(Oc1ccc(-c2nccc(-c3ccccn3)n2)cc1)c1cccc(C(F)(F)F)c1,0,0,0,0,0,0,-,-,
CCOc1ccc(-n2c(SCC(=O)Nc3ccc(S(=O)(=O)Nc4cc(C)nc(C)n4)cc3)nnc2-c2ccc(C)cc2)cc1,-,-,-,0,-,-,-,-,
Cn1c(CNC(=O)C2CCCCC2)cc2cc(Cl)ccc21,0,19,0,0,0,-,22,34,

# Screens as filed in PubChem BioAssay.
